# Data: PubChem BioAssay AID485364 (National Center for Advancing Translational Sciences (NCATS), 2010)
# The whole screen tested about 360,000 compounds, of which about 11,000 (3.1%) were called active. Inconclusive results (about 4%) are left out. The call rests on the fitted dose curve; in most records, active means well fitted inhibition curve with a large enough effect; inconclusive means small, poorly fitted or top-dose-only effect; inactive means no such curve, though single readings can be large or run the other way. This excerpt belongs to a sample that is enriched for actives.
# Molecular target: Schistosoma mansoni thioredoxin glutathione reductase (TGR) (UniProt Q962Y6)
# Test: qHTS Assay for the Inhibitors of Schistosoma Mansoni Peroxiredoxins; further: nearly all actives have a fitted effect of over 60% in size
# Conditions: purified TGR, DTNB reduction, TNB absorbance 405 nm; series mostly up to 114 µM; activity change, negative = inhibition: at the top concentration
# From the text: Schistosomiasis is a major neglected tropical disease that currently affects over 200 million. It is caused by different species of flatworms, such as Schistosoma mansoni. Over the last century, drugs to treat the disease have evolved from potassium antimonyl tartrate, artemisinin, oxamniquine, to praziquantel, with praziquantel remaining the universally-used single drug of choice over the past three decades. However, transmission rates have changed little with praziquantel, and there is evidence for the development of drug resistant parasites. Because there is currently no suitable alternative therapy available, there is an urgent need to identify new targets and drugs for schistosomiasis treatment. Thioredoxin glutathione reductase (TGR), one uniquely positioned S. mansoni enzyme, has been identified as a major component of the worms' distinct and compressed antioxidant "firewall". TGR is a multifunctional enzyme that catalyzes the interconversion between reduced and oxidized forms of both glutathione (GSH) and thioredoxins, thus making it an attractive new antiparasitic target. Recently, a quantitative high-throughput screen of the NIH Molecular Libraries Small Molecule Repository (MLSMR, ~71K at the time of the screen in 2007) was performed using an assay that targeted both TGR and peroxiredoxin2 (Prx2, an H2O2-reducing enzymatic component of the S. mansoni redox "firewall") by following the decrease of NADPH fluorescence. […] Additional mechanistic link between exogenous NO donation and parasitic injury for the oxadiazole-2-oxide class of compounds was also expanded and better defined. Although the screen addressed both TGR and Prx2, the assay required post-screen target deconvolution for further characterization of the actives. In addition, the fluorescence assay was also subject to fluorescence interference from compound library members. We have developed a 1536-well-based kinetic HTS assay to address TGR alone. The assay followed the reduction of 5, 5'-dithiobis (2-nitrobenzoic acid) (DTNB) (Ellman's reagent) by NADPH and measured the increase in absorbance at 412 nm of the reaction product, TNB. […] This assay format can be used to screen the current MLSMR collection (with >300K compounds available) to find novel TGR inhibitors. Furoxan is a good choice to serve as a positive control in the primary HTS assay.
# Three microliters of reagents (100 uM NADPH and 20 nM TGR or 100 uM NADPH as no-enzyme control) were dispensed into 1,536-well black clear-bottomed plates. Compounds (23 nL) were transferred via Kalypsys pin tool equipped with 1536-pin array (10 nL slotted pins, V&P Scientific, San Diego, CA). The plates were then be incubated for 15 min at room temperature, and 1 uL aliquot of 500 uM NADPH were added, immediately followed by a 1 uL aliquot of 15 mM DTNB to start the reaction. The plate was transferred to a ViewLux high-throughput CCD imager (Perkin-Elmer, Wellesley, MA) where kinetic measurements of the TNB absorbance were acquired using a 405 excitation filter. Throughout the screen, reagent bottles and all liquid lines were made light-tight to minimize reagent degradation. All screening operations were performed on a fully integrated robotic system (Kalypsys, San Diego, CA) containing one RX-130 and two RX-90 anthropomorphic robotic arms (Staubli, Duncan, SC). Library plates were screened starting from the lowest and proceeding to the highest concentration, and a "double-dipping" step of the highest concentration was required to access higher concentrations of compounds. Vehicle-only plates, with DMSO being pin-transferred to the entire column 5-48 compound area, were inserted uniformly at the beginning and the end of each library in order to monitor for and record any shifts in the background, which can be affected by reagent dispensers or loss in enzyme activity overtime. […]
# On the % scale 0 is the no-effect control and ±100 the full control effect; potency means the concentration at half of the fitted maximal effect.
SMILES,"activity change, negative = inhibition",Potency
CCc1ccc2oc(-c3ccc(NC(=O)c4cc5ccccc5o4)cc3)nc2c1,5.27% (inactive),–
Brc1cccc(-c2nnn3c2nc(NC2CCCCC2)c2ccccc23)c1,37% (inactive),–
Cc1ccc2nc(N3CCN(c4cccc(Cl)c4)CC3)c3nnnn3c2c1,0.987% (inactive),–
O=C(CCS(=O)(=O)c1ccccc1)N(Cc1cccnc1)c1nc2c(F)cccc2s1,–,0.562 µM (active)
CCN1CC(CN(C)Cc2nc(-c3ccc(Cl)cc3)no2)CC1=O (centres undefined),-4.79% (inactive),–
CS(=O)(=O)Nc1cccc(C2=NN(S(=O)(=O)c3ccccc3)C(c3cccs3)C2)c1 (centres undefined),4.09% (inactive),–
COc1ccc(CCNC(=O)C(=O)NCC2CCCN2S(=O)(=O)c2cccs2)cc1OC (centres undefined),-10.8% (inactive),–
COc1cc(OC)cc(C(=O)NCCc2csc3nc(-c4ccccc4F)nn23)c1,2.26% (inactive),–
Cc1ccc(NNC(=O)C2CCC2)cc1C,–,56.2 µM (active)
COc1ccc(-n2nnnc2SCC(=O)NCc2cccs2)cc1,-3.09% [at 57.1 µM] (inactive),–
Cc1ccc(-n2nc(-c3ccco3)cc2C(=O)NCc2cccnc2)cc1,–,3.55 µM (active)
O=C1NC(=O)N(c2ccc(F)cc2)C(=O)/C1=C/c1ccc2c(c1)CCCN2Cc1ccccc1,–,17.8 µM (active)
CCCCC(O)(CCCC)C(=O)NN(C(=O)CCl)c1ccccc1,–,8.91 µM (active)
Cc1cccc(-n2c(O)c(C=NC34CN5CN(CN(C5)C3)C4)c(=O)[nH]c2=O)c1,–,7.94 µM (active)
O=C(COc1ccc(Cl)cc1)Nc1ccccc1OCc1cc(=O)n2ccccc2n1,2.3% (inactive),–
Cc1cccc2sc(N(CCCN(C)C)C(=O)CCS(=O)(=O)c3ccccc3)nc12,–,10 µM (active)
Nc1nc(Sc2ncccc2[N+](=O)[O-])n[nH]1,2.21% (inactive),–
Cc1nn(C(=O)c2ccoc2C)c(N)c1-c1ccccc1,0.165% (inactive),–
CN(Cc1ccccc1)C(=O)CCS(=O)(=O)c1cc(Br)cc2c1N(C(=O)C1CC1)CC2,-20.2% (inactive),–
NC1=NC(c2cc(F)cc(F)c2)n2c(nc3ccccc32)N1 (centres undefined),-2.89% (inactive),–
Cc1cc(C)cc(-n2c(SCC(=O)NCC3CCCO3)nc3c([nH]c4ccccc43)c2=O)c1 (centres undefined),4.33% (inactive),–
C=CCn1c(SCc2ccc(C(=O)NCCO)cc2)nc2ccccc2c1=O,-27.7% (inactive),–

SMILES,"activity change, negative = inhibition",Potency
COc1cc(OC)cc(-c2nc3nc(C)c(CCC(=O)Nc4ccc(C)cc4)c(C)n3n2)c1,-1.28% (inactive),–
COC(=O)c1cc(NC(=O)CCS(=O)(=O)c2cc(Br)cc3c2N(C(=O)C2CC2)CC3)cc(C(=O)OC)c1,-9.74% (inactive),–
Cc1ccc(CC2CC(=O)N(c3ccc4c(c3)OCCO4)C2=O)cc1 (centres undefined),0% (inactive),–
CCOC(=O)c1cccc(NS(=O)(=O)c2cn(C)c(C)n2)c1,1.53% (inactive),–
Cc1ccc2nc(CN3CCN(S(=O)(=O)c4ccc(C)c(C)c4)CC3)oc2c1,-4.25% (inactive),–
Cc1ccc(S(=O)(=O)N2CCCC2C(=O)NCc2ccco2)cc1 (centres undefined),–,50.1 µM (active)
COc1ccc(NC(=O)Nc2cccc(-c3noc(C)n3)c2)cc1,-2.78% (inactive),–
Cc1nn(C(C)C(=O)Nc2ccc(C(C)C)cc2)c(=O)c2c1sc1ccccc12 (centres undefined),-4.07% (inactive),–
Cc1ccc(Cl)cc1NC(=O)Cc1ccc(-n2c(C)nc3cccnc32)cc1,-13.5% (inactive),–
CC(C)=C1C2CCC1C1C(=O)N(NC(=O)c3ccco3)C(=O)C21 (centres undefined),5.25% (inactive),–
O=C(c1ccc2c(c1)N(Cc1ccccc1)C(=O)c1ccccc1S2(=O)=O)N1CCC(Cc2ccccc2)CC1,9.31% (inactive),–
O=C(CNS(=O)(=O)c1cccs1)N1CCN(c2ccccc2Cl)CC1,-8.44% (inactive),–
COc1cc(Nc2nc(-c3ccc(OC)c(OC)c3)nc3ccccc23)cc(OC)c1,0.492% (inactive),–
CSc1nc(-c2ccco2)nn1C(=O)c1ccccc1Cl,–,7.08 µM (active)
C=CCN1C=C2C(=O)C(C)(OC(=O)CCc3ccccc3)C(=O)C=C2C=C1c1ccc(C#N)cc1 (centres undefined),-25.6% (inactive),–
COc1ccccc1CNS(=O)(=O)c1ccc(C)cc1,0.213% (inactive),–
Fc1ccc(N2CCN(Cc3ccc4c(c3)OCO4)CC2)cc1,8.45% [at 11.4 µM] (inactive),–
Cc1ccc2nc(SCC(=O)Nc3cccc4ccccc34)nc(=O)n2c1,2.28% (inactive),–
COc1ccc(NC(=O)c2cc3cc(C)ccc3n2C)cc1,0.281% (inactive),–
CCCS(=O)(=O)c1ncc(Cl)c(C(=O)Nc2scc(-c3ccccc3)c2C(=O)OCC)n1,–,2 µM (active)
Cc1ccccc1CS(=O)(=O)CC1Nc2ccc(C(=O)NCc3ccc(Cl)cc3)cc2NC1=O (centres undefined),-2.2% (inactive),–
CCOC(=O)c1ccc(NC2=CC(c3ccc(OCC)cc3)N(c3ccc(C(=O)OCC)cc3)C2=O)cc1 (centres undefined),-0.96% (inactive),–

SMILES,"activity change, negative = inhibition",Potency
Cc1ccc(N2CC(NC(=O)Cc3cccs3)CC2=O)cc1 (centres undefined),-1.46% (inactive),–
Cn1c(SCC(=O)Nc2nccs2)nnc1-c1cccnc1,-0.988% (inactive),–
Cc1ccc2c(c1)=C/C(=C\c1c(O)[nH]c(=O)[nH]c1=O)C(=O)N=2,–,14.1 µM (active)
C/C=C(\C)C(=O)N1CC2(CC(c3cccc(NC(=O)CCCCC)c3)=NO2)C[C@@H]1C(N)=O (some centres undefined),-7.23% (inactive),–
O=S(=O)(c1ccc(Cl)cc1)c1nnn2c1nc(NC1CCCC1)c1sccc12,2.43% (inactive),–
CC(C)(C)c1ccc(C(=O)NCC(c2ccco2)S(=O)(=O)c2ccc(F)cc2)cc1 (centres undefined),–,11.2 µM (active)
Cc1cc(N=Nc2ccc3ccccc3c2)ccc1O,9.38% (inactive),–
Cc1ccc(CNC(=O)C(=O)c2cn(CC(=O)N3CCOCC3)c3ccccc23)cc1,-17% (inactive),–
O=C(NN1C(=O)C2C3C=CC(O3)C2C1=O)c1ccncc1 (centres undefined),–,20 µM (active)
CCOc1ccc(-n2c(SCC(N)=O)nnc2-c2ccco2)cc1,-34% (inactive),–
CCN(CCCNC(=O)c1ccc(Sc2ccc(C)cc2)c(NC(C)=O)c1)c1cccc(C)c1,1.43% (inactive),–
COc1ccccc1N1CCN(CCCNC(=O)c2cnn(-c3ccccc3Cl)c2C2CCN(C(=O)OC(C)(C)C)CC2)CC1,-10.9% (inactive),–
CN(C)CCCn1c(-c2ccc(Cl)cc2)csc1=Nc1ccccc1,9.1% (inactive),–
CC(C)CNC(=O)CC(c1ccccc1)c1c(O)ccc2ccccc12 (centres undefined),-1.45% (inactive),–
CN(CC(=O)Nc1cccc(C(F)(F)F)c1)S(=O)(=O)c1cccs1,-0.406% (inactive),–
O=C(CSc1oc(-c2ccco2)nc1S(=O)(=O)c1ccc(Cl)cc1)c1ccccc1,-4.02% (inactive),–
COC(=O)C1=C(c2ccccc2)c2ccccc2S(=O)(=O)N1CC(=O)Nc1ccccc1C(F)(F)F,-1.13% (inactive),–
COc1ccc(-c2ccc(CCC(=O)O)n2-c2ccc(O)cc2)cc1,–,39.8 µM (active)
COc1ccc(CCNC(=O)Cn2c(=O)cc(C(F)(F)F)c3c(C)nn(C)c32)c(OC)c1,3.9% (inactive),–
Cc1ccc(Cl)cc1N1CCN(C(=O)C2CCC(CNS(=O)(=O)c3cccs3)CC2)CC1 (centres undefined),0.707% (inactive),–
